The values that follow come from PubChem BioAssay (NCI).

Compounds without any hit were thinned out: in the full panel of roughly 83,000, 20% have a hit.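 Testing used 96-well plates and a 48-hour single-concentration exposure. Example: -40 means 40% of the starting cells died.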 Activity calls are given as the source filed them. Rule for the calls: active = growth percent below 10; inactive = the rest.

One test has as its system SF-295 CNS. Nature of the test: NCI-60 one-dose screen, 48 h (100 = growth as untreated, 0 = no growth, -100 = all killed). The following applies: 10 µM.
On to `COc1ccc(C2c3sc4ccc(C)cc4c3Oc3nc(N)nc(N)c32)cc1` (stereo not drawn), for which the growth is 102% (inactive).
For `Cc1cc(N=C2NC(=O)S/C2=C\c2ccc(F)cc2)n[nH]1`, the growth was 12.1% (inactive).
With `Cn1cc(-c2nnc(N)nc2-c2c[nH]c3ccccc23)c2cc(Br)cnc21`, the growth was 37.2% (inactive).
Consider `O=C(CC(=O)Nc1ccc(Oc2ncnc3scc(Nc4n[nH]c(=S)s4)c23)cc1)Nc1ccc(Cl)cc1`, for which the growth is 99.6% (inactive).
For `O=C1NC2C=CC=CC2/C1=C1/SC(=S)N(C2CC(=O)N(c3ccc(Br)cc3)C2=O)C1=O` (stereo not drawn), the growth is 109% (inactive).
The same measure, in the same setting: next, `CC1(C)CC(=O)C2=C(C1)N(Cc1ccc(C(=O)O)cc1)C1=C(C(=O)CC(C)(C)C1)C2c1ccc(Cl)cc1`: 99.4% (inactive).
On to `Cc1ccc2c(c1)C(=O)/C(=C/c1ccc([N+](=O)[O-])cc1)S2`, for which the growth is 98.2% (inactive).
Regarding `O=C(Nc1ccc(OCc2ccc(Cl)cc2)cc1)Nc1ccc(Cl)c(C(F)(F)F)c1`, the growth is -12.8% (active).
In the case of `Cn1cc(-c2nc(N)nnc2-c2c[nH]c3ccccc23)c2cc(Br)cnc21`, the growth is 15% (inactive).
Still for that read-out and setting: next, `O=C(CSc1nc2ccccc2c(=O)n1-c1ccc(Cl)cc1)Nc1ccc(-c2nc3ccccc3[nH]2)cc1`: -7.28% (active).
`Cc1ccc2c(c1)C(=O)/C(=C/c1c[nH]c3ccccc13)S2`: the growth is 73.2% (inactive).
Turning to `COc1cccc(O)c1/C=C1\SCc2cc3c(OC)cccc3[o+]c21`, the growth was 99% (inactive).
Regarding `COc1cc(C2CC(c3ccc(Oc4ccc(Cl)cc4)cc3)=NN2c2nc(-c3ccc(Cl)cc3)c(C#N)c(N3CCOCC3)n2)cc(OC)c1OC` (stereo not drawn), the growth is 107% (inactive).
On to `O=C(Nc1ccc(OCC(=O)c2ccc(Cl)cc2)cc1)Nc1ccc(Cl)c(C(F)(F)F)c1`, for which the growth is 27.5% (inactive).
`Cc1ccc2sc3c(c2c1)Oc1nc[nH]c(=O)c1C3c1cccc(F)c1` (stereo not drawn): the growth was 109% (inactive).
On the same count and under the same terms, next, `Cc1cc(N=C2NC(=O)/C(=C/c3cc(C(C)(C)C)c(O)c(C(C)(C)C)c3)S2)n[nH]1`: -0.721% (active).
For `COc1ccc(C2c3sc4ccc(C)cc4c3Oc3nc[nH]c(=O)c32)cc1` (stereo not drawn), the growth was 107% (inactive).
`COc1cccc(C(=O)CSc2nc(-c3ccc(OCc4ccccc4)c(OC)c3)c(C#N)c(=O)[nH]2)c1`: the growth is 95.2% (inactive).
Regarding `Cc1ccc(COc2ccc(NC(=O)Nc3ccc(Cl)c(C(F)(F)F)c3)cc2)cc1`, the growth is 67.7% (inactive).
For `CC(C)(C)c1cc(/C=C2\S/C(=N/c3ncn[nH]3)NC2=O)cc(C(C)(C)C)c1O`, the growth was 14.3% (inactive).
For `Cn1cc(/C=C(/SS/C(=C/c2cn(C)c3cccc(C(=O)O)c23)C(=O)O)C(=O)O)c2c(C(=O)O)cccc21`, the growth was 105% (inactive).
In the case of `COc1ccc(C(=O)COc2ccc(NC(=O)Nc3ccccc3)cc2)cc1`, the growth was 90.5% (inactive).
Same read-out and setting: next, `CCn1c(SCC(=O)Nc2ccc(-c3nc4ccccc4[nH]3)cc2)nc2ccccc2c1=O`: -66.8% (active); `O=C(Nc1ccc(OCc2ccc(F)cc2)cc1)Nc1ccc(Cl)c(C(F)(F)F)c1`: -30.4% (active).
With `O=C(CC(=O)Nc1ccc(Oc2ncnc3scc(Nc4n[nH]c(=S)s4)c23)cc1)Nc1ccc(Br)cc1`, the growth is 112% (inactive).
In the case of `COc1ccc(C(=O)COc2ccc(NC(=O)Nc3ccc(Cl)c(C(F)(F)F)c3)cc2)cc1`, the growth was 5.9% (active).
For `O=C(Nc1ccc(Oc2ncnc3scc(Nc4n[nH]c(=S)s4)c23)cc1)C1(C(=O)Nc2cccc(C(F)(F)F)c2)CC1`, the growth was 108% (inactive).
As to `O=C1NC(=S)S/C1=C\c1cn(-c2ccccc2)nc1-c1ccc([N+](=O)[O-])cc1`, the growth was 5.23% (active).
Turning to `O=C(CSc1nc2ccccc2c(=O)n1-c1ccc(Cl)cc1)Nc1ccc(-c2nc3ccc([N+](=O)[O-])cc3[nH]2)cc1`, the growth was 23.7% (inactive).

For another test, the system named is SF-539 CNS. The description is as above. The following applies: 10 µM.
With `COc1ccc(C2c3sc4ccc(C)cc4c3Oc3nc(N)nc(N)c32)cc1` (stereo not drawn), the growth is 69.6% (inactive).
On to `Cc1cc(N=C2NC(=O)S/C2=C\c2ccc(F)cc2)n[nH]1`, for which the growth is 4.62% (active).
Take `Cn1cc(-c2nnc(N)nc2-c2c[nH]c3ccccc23)c2cc(Br)cnc21`: the growth was 50.2% (inactive).
As to `O=C(CC(=O)Nc1ccc(Oc2ncnc3scc(Nc4n[nH]c(=S)s4)c23)cc1)Nc1ccc(Cl)cc1`, the growth is 91.6% (inactive).
As for `O=C1NC2C=CC=CC2/C1=C1/SC(=S)N(C2CC(=O)N(c3ccc(Br)cc3)C2=O)C1=O` (stereo not drawn), the growth is 93.6% (inactive).
Turning to `CC1(C)CC(=O)C2=C(C1)N(Cc1ccc(C(=O)O)cc1)C1=C(C(=O)CC(C)(C)C1)C2c1ccc(Cl)cc1`, the growth was 110% (inactive).
Take `Cc1ccc2c(c1)C(=O)/C(=C/c1ccc([N+](=O)[O-])cc1)S2`: the growth was 96.6% (inactive).
As to `O=C(Nc1ccc(OCc2ccc(Cl)cc2)cc1)Nc1ccc(Cl)c(C(F)(F)F)c1`, the growth is 7.92% (active).
On the same count and under the same terms, next, `Cn1cc(-c2nc(N)nnc2-c2c[nH]c3ccccc23)c2cc(Br)cnc21`: 8.25% (active).
As to `O=C(CSc1nc2ccccc2c(=O)n1-c1ccc(Cl)cc1)Nc1ccc(-c2nc3ccccc3[nH]2)cc1`, the growth is -29.4% (active).
With `Cc1ccc2c(c1)C(=O)/C(=C/c1c[nH]c3ccccc13)S2`, the growth was 48.1% (inactive).
With `COc1cccc(O)c1/C=C1\SCc2cc3c(OC)cccc3[o+]c21`, the growth was 98% (inactive).
Same read-out and setting: next, `COc1cc(C2CC(c3ccc(Oc4ccc(Cl)cc4)cc3)=NN2c2nc(-c3ccc(Cl)cc3)c(C#N)c(N3CCOCC3)n2)cc(OC)c1OC` (stereo not drawn): 95.7% (inactive); `O=C(Nc1ccc(OCC(=O)c2ccc(Cl)cc2)cc1)Nc1ccc(Cl)c(C(F)(F)F)c1`: 47.3% (inactive); `Cc1ccc2sc3c(c2c1)Oc1nc[nH]c(=O)c1C3c1cccc(F)c1` (stereo not drawn): 99.6% (inactive).
Still for that read-out and setting: next, `Cc1cc(N=C2NC(=O)/C(=C/c3cc(C(C)(C)C)c(O)c(C(C)(C)C)c3)S2)n[nH]1`: 18.9% (inactive).
Turning to `COc1ccc(C2c3sc4ccc(C)cc4c3Oc3nc[nH]c(=O)c32)cc1` (stereo not drawn), the growth was 79.3% (inactive).
In the case of `COc1cccc(C(=O)CSc2nc(-c3ccc(OCc4ccccc4)c(OC)c3)c(C#N)c(=O)[nH]2)c1`, the growth was 94.2% (inactive).
Regarding `Cc1ccc(COc2ccc(NC(=O)Nc3ccc(Cl)c(C(F)(F)F)c3)cc2)cc1`, the growth is 78.7% (inactive).
Consider `CC(C)(C)c1cc(/C=C2\S/C(=N/c3ncn[nH]3)NC2=O)cc(C(C)(C)C)c1O`, for which the growth was 18% (inactive).
Consider `Cn1cc(/C=C(/SS/C(=C/c2cn(C)c3cccc(C(=O)O)c23)C(=O)O)C(=O)O)c2c(C(=O)O)cccc21`, for which the growth is 98.5% (inactive).
For `COc1ccc(C(=O)COc2ccc(NC(=O)Nc3ccccc3)cc2)cc1`, the growth is 97% (inactive).
Regarding `CCn1c(SCC(=O)Nc2ccc(-c3nc4ccccc4[nH]3)cc2)nc2ccccc2c1=O`, the growth was -87.3% (active).
For `O=C(Nc1ccc(OCc2ccc(F)cc2)cc1)Nc1ccc(Cl)c(C(F)(F)F)c1`, the growth was 8.73% (active).
`O=C(CC(=O)Nc1ccc(Oc2ncnc3scc(Nc4n[nH]c(=S)s4)c23)cc1)Nc1ccc(Br)cc1`: the growth is 104% (inactive).
On to `COc1ccc(C(=O)COc2ccc(NC(=O)Nc3ccc(Cl)c(C(F)(F)F)c3)cc2)cc1`, for which the growth is 33.7% (inactive).
Take `O=C(Nc1ccc(Oc2ncnc3scc(Nc4n[nH]c(=S)s4)c23)cc1)C1(C(=O)Nc2cccc(C(F)(F)F)c2)CC1`: the growth is 96.1% (inactive).
For `O=C1NC(=S)S/C1=C\c1cn(-c2ccccc2)nc1-c1ccc([N+](=O)[O-])cc1`, the growth was 21% (inactive).
Consider `O=C(CSc1nc2ccccc2c(=O)n1-c1ccc(Cl)cc1)Nc1ccc(-c2nc3ccc([N+](=O)[O-])cc3[nH]2)cc1`, for which the growth is 28.6% (inactive).
